In assay [1] the target is Luciferin 4-monooxygenase (Photinus pyralis) (UniProt P08659). The assay is described as follows: qHTS assay to identify small molecule inhibitors of firefly luciferase (AID 1224835). Further: nearly all actives have a fitted effect of over 25% in size. Further: potency means the concentration at half of the fitted maximal effect. The essentials:
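Inhibition of purified Photinus luciferase is measured by luminescence. Substrate levels (D-luciferin, ATP) sit at their KM values. Each compound is tested in a concentration series.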
A general note: In qHTS, concentration-response curves come from the screen itself.

Assay [2] can be described thus: qHTS assay to identify small molecule agonists of the constitutive androstane receptor (CAR) signaling pathway - cell viability counter screen (AID 1224836). Further: nearly all actives have a fitted effect of over 45% in size. Further: potency means the concentration at half of the fitted maximal effect. The essentials:
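23 h treatment, 37 C, 5% CO2. Cell line: HepG2 stably expressing hCAR with a CYP2B6-2.2kb construct. Co-treatment: PK11195, 0.75 uM final. Read-out: CellTiter-Fluor fluorescence intensity.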

Assay [3] in a line: qHTS assay to identify small molecule antagonists of the constitutive androstane receptor (CAR) signaling pathway - cell viability counter screen (AID 1224837). Further: nearly all actives have a fitted effect of over 45% in size. Further: potency means the concentration at half of the fitted maximal effect. The essentials: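 Multiplexed cytotoxicity read-out for the CAR antagonist screen: double-stable HepG2-CYP2B6-hCAR cells co-treated with 50 nM CITCO (final) and compound over 15 concentrations, incubated 23 hr, then assessed by CellTiter-Fluor fluorescence.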

Assay [4] addresses Nuclear receptor subfamily 1 group I member 3 (Homo sapiens) (UniProt Q14994). The assay is described as follows: qHTS assay to identify small molecule antagonists of the constitutive androstane receptor (CAR) signaling pathway (AID 1224838). Further: nearly all actives have a fitted effect of over 40% in size. Further: potency means the concentration at half of the fitted maximal effect. The essentials:
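Compounds were titrated across 15 concentrations onto HepG2 cells double-stably expressing hCAR and a CYP2B6-2.2kb reporter, together with 50 nM CITCO (final). After 24 h at 37 C, luciferase activity was measured by luminescence.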

Assay [5] shares this target. The assay is described as follows: qHTS assay to identify small molecule agonists of the constitutive androstane receptor (CAR) signaling pathway (AID 1224839). Further: nearly all actives have a fitted effect of over 15% in size. Further: potency means the concentration at half of the fitted maximal effect.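 On activation: HepG2 cells stably carrying human CAR and a CYP2B6 luciferase reporter; on the % scale 0 is the no-effect control and ±100 the full control effect.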 Put shortly: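 Compounds tested at 15 concentrations on HepG2 cells stably harbouring hCAR and CYP2B6-2.2kb reporter constructs, co-treated with PK11195 (0.75 uM final), 24 h at 37 C; luminescent reporter signal quantified.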

Assay [6] is described as follows: qHTS assay to identify small molecule antagonists of the estrogen related receptor signaling pathway with the pleiotropic PPARgamma coactivator (PGC) from Tox21 10K library - cell viability counter screen (AID 1224840; active means well fitted cell-killing curve with a large enough effect in the repeat runs, not every such curve was filed as active; further: nearly all actives have a fitted effect of over 40% in size; further: potency means the concentration at half of the fitted maximal effect). Put shortly:
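Step one, plate 2,000 PGC/ERR cells per well; step two, incubate 6 h at 37 C/5% CO2; step three, pin-transfer compounds; step four, incubate 17.5 h; step five, add CellTiter-Fluor and read fluorescence after 30 min.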

A short description of assay [7]: qHTS assay to identify small molecule agonists of the estrogen related receptor signaling pathway with the pleiotropic PPARgamma coactivator (PGC) from Tox21 10K library (AID 1224842). Further: on the % scale 0 is the no-effect control and ±100 the full control effect; nearly all actives have a fitted effect of over 15% in size. The essentials:
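Luminescence from One-Glo (30 min, room temperature) measured after PGC/ERR cells had 18 h at 37 C with pinned compound (23 nL in DMSO). Cells had been seeded at 2,000 per well and pre-incubated 6 h.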

Assay [8] is described as follows: qHTS assay to identify small molecule agonists of the hypoxia (HIF-1) signaling pathway (AID 1224846; active means well fitted activation curve with a large enough effect in the signal ratio in the repeat runs, not every such curve was filed as active; the % refers to the signal ratio; further: on the % scale 0 is the no-effect control and ±100 the full control effect). The essentials: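 Steps: seed ME-180 HRE-bla cells (2,000/well, 0.5% dialyzed FBS); incubate 5 hrs at 37C; pin-transfer compounds or DMSO; incubate 17 hrs; add LiveBLAzer B/G substrate CCF4-AM; measure reporter activation by FRET.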
Assay [9] can be described thus: qHTS assay to identify small molecule antagonists of the estrogen related receptor (ERR) signaling pathway from Tox21 library (AID 1224848). Further: nearly all actives have a fitted effect of over 50% in size. Further: potency means the concentration at half of the fitted maximal effect. The essentials: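 Antagonist-mode screen of the Tox21 10K library in an NTP-provided ERR reporter cell line; 18 h compound exposure at 37 C, luminescence measured with ONE-Glo.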
A short description of assay [10]: qHTS assay to identify small molecule agonists of the estrogen related receptor (ERR) signaling pathway from Tox21 library (AID 1224849; calls by dose curve; further: on the % scale 0 is the no-effect control and ±100 the full control effect; nearly all actives have a fitted effect of over 15% in size). The following applies: ERR reporter cell line, ONE-Glo luciferase, 18 h; at 92.4 µM (top of the series) unless noted. The essentials:
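Agonist signal is luciferase luminescence from an ERR reporter cell line treated 18 h at 37 C with DMSO-dissolved compounds, read 30 min after ONE-Glo addition at room temperature.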

Assay [11] can be described thus: qHTS RealTime-Glo MT Cell Viability Assay in HepG2 cells - 24 hour (AID 1224867). Further: nearly all actives have a fitted effect of over 50% in size. Further: potency means the concentration at half of the fitted maximal effect. Put shortly:
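Luminescence read-out: viable HepG2 cells reduce a prosubstrate to a NanoLuc substrate, giving a signal proportional to live cell number. Reads taken at 0, 8, 16, 24, 32 and 40 h of compound exposure at 37 C.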

A short description of assay [12]: A CellTox Green Cytotoxicity Assay to monitor cytotoxicity in HEK293 cells - 0 hour (AID 1224869). Further: on the % scale 0 is the no-effect control and ±100 the full control effect; nearly all actives have a fitted effect of over 50% in size. The essentials:
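Cytotoxicity was tracked continuously in HEK293 cells by a DNA-binding dye excluded from viable cells. Compounds were transferred in DMSO 5 h after seeding; fluorescence was recorded at intervals up to 40 h.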

The nature of assay [13]: qHTS RealTime-Glo MT Cell Viability Assay in HepG2 cells - 40 hour (AID 1224870). Further: nearly all actives have a fitted effect of over 50% in size. Further: potency means the concentration at half of the fitted maximal effect. The essentials:
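Real-time viability: cells seeded at 600 per well together with NanoLuc and cell-permeant prosubstrate, compounds added after 5 h incubation. Luminescence tracked at 0, 8, 16, 24, 32 and 40 h of exposure.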

Assay [14] deals with Thyrotropin receptor (Homo sapiens) (UniProt P16473). Put plainly: qHTS assay to identify small molecule agonists of the thyroid stimulating hormone receptor (TSHR) signaling pathway (AID 1224843; calls by dose curve; further: on the % scale 0 is the no-effect control and ±100 the full control effect; nearly all actives have a fitted effect of over 45% in size). Put shortly:
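Screening of the Tox21 10K collection used HEK293 cells engineered with TSHR at 800 cells per well. After a 30-min room-temperature compound exposure, HTRF cAMP reagents were added and fluorescence recorded 1 h later.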

Assay [15] can be described thus: qHTS assay to identify small molecule agonists of the hypoxia (HIF-1) signaling pathway - cell viability counter screen (AID 1224844; calls by dose curve). Put shortly: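 Tox21 10K compounds were added to HRE-bla ME-180 cells (0.5% dialyzed FBS) and incubated 17 hrs at 37C; ATP-based CellTiter-Glo luminescence then reported cell viability in the same wells.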
Assay [16] can be described thus: qHTS assay to identify small molecule agonists of H2AX (AID 1224845; active means well fitted activation curve with a large enough effect in the signal ratio in the repeat runs, not every such curve was filed as active; the % refers to the signal ratio; further: on the % scale 0 is the no-effect control and ±100 the full control effect). Put shortly: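 Phospho-H2AX Ser139 measured by HTRF (ex 320 nm; em 665 and 620 nm) after 24 hr antibody incubation. Compounds, 15 concentrations, 0.76% DMSO, were applied to CHO-K1 cells for 3hr at 37C before lysis.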
A short description of assay [17]: qHTS RealTime-Glo MT Cell Viability Assay in HEK293 cells - 32 hour (AID 1224868). Further: nearly all actives have a fitted effect of over 50% in size. Further: potency means the concentration at half of the fitted maximal effect. Put shortly:
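Nonlytic real-time viability readout: viable cells convert prosubstrate to NanoLuc substrate, giving luminescence proportional to live cell number. HEK293, 600 cells/well, compound added after 5 h, continuous culture at 37 C.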

Assay [18] in a line: qHTS assay to identify small molecule antagonists of the estrogen related receptor signaling pathway with the pleiotropic PPARgamma coactivator (PGC) from Tox21 10K library (AID 1224841; call rule not given here; further: potency means the concentration at half of the fitted maximal effect). The essentials:
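Antagonism in this quantitative HTS is taken from loss of luciferase signal in PGC/ERR cells. Cells (2,000/well) are treated with compounds in DMSO after a 6 h settling period and read by One-Glo luminescence after 18 h.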

The nature of assay [19]: qHTS assay to identify small molecule agonists of H2AX - cell viability counter screen (AID 1224847; calls by dose curve; further: potency means the concentration at half of the fitted maximal effect; nearly all actives have a fitted effect of over 30% in size). Put shortly:
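Compounds tested at 15 concentrations were incubated 3 hr at 37C with wild-type CHO-K1 cells; cellular ATP-based luminescence (CellTiter-Glo) indicated viability.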

Assay [20] is described as follows: qHTS assay to identify small molecule antagonists of the estrogen related receptor (ERR) signaling pathway from Tox21 library - cell viability counter screen (AID 1224834). Further: on the % scale 0 is the no-effect control and ±100 the full control effect; nearly all actives have a fitted effect of over 30% in size. The essentials:
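Cytotoxicity of test substances is gauged in the same ERR cells used for the antagonist screen, after 17.5 h of compound treatment at 37 C, by CellTiter-Fluor fluorescence measured after 30 min.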

Each structure is given as a SMILES string. Unmarked numbers belong to inactive results. Records with an inconclusive call do not appear. Active and inactive are the calls of the source. Unless noted, the call rests on the fitted dose curve; in most records, active means well fitted curve in the direction sought with a large enough effect in the repeat runs; inconclusive means weak or mixed curves; inactive means no such curve, though single readings can be large; an effect the other way counts as inactive or inconclusive.

Luciferin 4-monooxygenase (Photinus pyralis), sequence (P08659 whole entry, looked up): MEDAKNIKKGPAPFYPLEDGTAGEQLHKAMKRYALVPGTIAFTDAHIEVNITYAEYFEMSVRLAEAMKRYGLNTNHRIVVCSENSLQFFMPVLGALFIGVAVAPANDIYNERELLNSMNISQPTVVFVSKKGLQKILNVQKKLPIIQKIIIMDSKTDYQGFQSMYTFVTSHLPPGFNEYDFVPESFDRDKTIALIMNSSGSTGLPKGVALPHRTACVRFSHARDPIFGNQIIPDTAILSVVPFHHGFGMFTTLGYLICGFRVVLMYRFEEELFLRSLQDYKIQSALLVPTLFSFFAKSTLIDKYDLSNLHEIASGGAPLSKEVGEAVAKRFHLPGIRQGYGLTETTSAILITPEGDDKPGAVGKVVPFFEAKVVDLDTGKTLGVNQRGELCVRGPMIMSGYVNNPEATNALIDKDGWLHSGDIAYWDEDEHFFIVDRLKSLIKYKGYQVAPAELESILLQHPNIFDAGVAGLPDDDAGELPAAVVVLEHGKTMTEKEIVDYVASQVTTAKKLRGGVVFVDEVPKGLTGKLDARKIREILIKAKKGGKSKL
Nuclear receptor subfamily 1 group I member 3 (Homo sapiens), sequence (Q14994 whole entry, looked up): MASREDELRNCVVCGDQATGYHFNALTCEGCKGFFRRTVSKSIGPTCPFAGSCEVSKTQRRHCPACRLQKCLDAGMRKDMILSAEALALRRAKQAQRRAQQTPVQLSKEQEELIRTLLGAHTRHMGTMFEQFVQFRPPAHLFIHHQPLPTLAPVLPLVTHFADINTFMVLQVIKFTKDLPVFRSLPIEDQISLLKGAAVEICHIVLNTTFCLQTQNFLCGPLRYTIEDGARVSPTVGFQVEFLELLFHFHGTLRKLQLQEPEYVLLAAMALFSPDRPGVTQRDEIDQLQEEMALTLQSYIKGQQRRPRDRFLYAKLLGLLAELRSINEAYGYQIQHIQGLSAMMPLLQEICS
Thyrotropin receptor (Homo sapiens), sequence (P16473 whole entry, looked up): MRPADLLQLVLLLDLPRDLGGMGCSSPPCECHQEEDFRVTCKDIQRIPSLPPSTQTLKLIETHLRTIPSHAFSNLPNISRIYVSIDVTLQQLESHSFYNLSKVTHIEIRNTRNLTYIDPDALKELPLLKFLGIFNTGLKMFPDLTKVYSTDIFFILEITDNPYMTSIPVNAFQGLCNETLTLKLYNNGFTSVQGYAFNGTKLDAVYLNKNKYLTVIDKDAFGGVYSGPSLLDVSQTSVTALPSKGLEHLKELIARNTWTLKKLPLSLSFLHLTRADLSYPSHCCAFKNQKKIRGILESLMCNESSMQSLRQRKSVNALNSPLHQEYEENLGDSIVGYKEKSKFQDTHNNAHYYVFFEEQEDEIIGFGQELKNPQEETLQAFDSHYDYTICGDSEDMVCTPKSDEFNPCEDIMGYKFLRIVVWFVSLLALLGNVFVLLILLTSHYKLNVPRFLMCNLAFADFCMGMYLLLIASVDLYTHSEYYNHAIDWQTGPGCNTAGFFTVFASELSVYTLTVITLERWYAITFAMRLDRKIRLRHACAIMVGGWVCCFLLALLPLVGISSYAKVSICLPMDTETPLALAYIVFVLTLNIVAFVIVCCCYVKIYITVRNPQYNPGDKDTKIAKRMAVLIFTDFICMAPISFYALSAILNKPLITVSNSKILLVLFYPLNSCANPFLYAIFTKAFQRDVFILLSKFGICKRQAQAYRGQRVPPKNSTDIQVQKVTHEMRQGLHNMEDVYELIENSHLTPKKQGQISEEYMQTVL

For the molecule `c1cc[c]([Bi]([c]2ccccc2)[c]2ccccc2)cc1`, the Potency entry in [1], in assay [2], in [3], in assay [4], in assay [6] and in assay [7] was “inactive” throughout. Besides, the Potency result in [11], in assay [12] and in [13] was “inactive” throughout. The figures for the Potency in assay [5] and in assay [9] were 15.4 µM (active) and 61.1 µM (active), respectively. Moreover, in assay [8], the molecule was classed as inactive. Besides, in assay [10], the activity change, positive = activation is -40.9%.

Regarding `Cc1cc(O)c2c(O)c3c(O)cccc3cc2c1`, the Potency result in assay [1], in [2], in [3], in assay [4], in assay [7] and in assay [14] was “inactive” each time. For the same molecule, the Potency entry in assay [15], in [16], in assay [11], in [17], in assay [12] and in [13] was “inactive” each time. Moreover, the Potency in [5] is 29.8 µM (active). The outcome in [8] was inactive. For the same molecule, in assay [10], the activity change, positive = activation is -25.3% [at 42.5 µM].

On to `C[N+]1(C)CCC(=C(c2ccccc2)c2ccccc2)CC1`, for which the Potency result in assay [1], in [2], in assay [3], in assay [4], in assay [5] and in assay [6] was “inactive” throughout. Moreover, the Potency entry in assay [18], in [7], in assay [14], in assay [15], in [16] and in assay [9] was “inactive” throughout. Also, the Potency entry in assay [11], in [17], in [12] and in [13] was “inactive” each time. The activity change, positive = activation in assay [10] was -2% [at 42.5 µM].

Take `CCc1c2c(nc3ccc(OC(=O)N4CCC(N5CCCCC5)CC4)cc13)-c1cc3c(c(=O)n1C2)COC(=O)[C@]3(O)CC`: the Potency entry in [1], in [2], in assay [3], in assay [5], in [6] and in assay [14] was “inactive” each time. Further, the Potency result in [12] and in assay [13] was “inactive” in each case. Moreover, the Potency is 2.98 µM (active) in [4] and 2.68 µM (active) in assay [17]. The outcome in assay [8] was inactive.

Take `Cc1cc2nc3ccc(=[N+](C)C)cc-3sc2cc1N`: the Potency in assay [1] was 9.77 µM (active); in assay [2] it was 21.1 µM (active); in assay [3], 10.6 µM (active); in assay [5] it was 8.41 µM (active); in assay [6], 13.3 µM (active); in [18] it was 2.66 µM (active). The Potency in [19] was 24.7 µM (active); in assay [9] it was 0.531 µM (active); in assay [11] it was 16.9 µM (active); in assay [17], 2.39 µM (active); in assay [13], 21.3 µM (active). Also, the Potency result in assay [4], in assay [7] and in [12] was “inactive” each time. For the same molecule, the outcome in [8] was inactive. In addition, in [10], the activity change, positive = activation was -65.1% [at 42.5 µM].

Take `CCCc1c(OCCCOc2ccc(OCC(=O)O)cc2)ccc(C(C)=O)c1O`: the Potency result in [20], in assay [2], in assay [3], in assay [6], in assay [18] and in [7] was “inactive” each time. Moreover, the Potency entry in [14], in [9], in [17] and in assay [13] was “inactive” each time. In addition, the Potency in assay [19] was 101 µM (active). The activity change, positive = activation in assay [10] was -8.13%.

Values taken from PubChem BioAssay (Tox21).
